Data published in publication PMC7862700, “An all-to-all approach to the identification of sequence-specific readers for epigenetic DNA modifications on cytosine”.

How the values were obtained:
Experiment in all cases: DAPPL (digital affinity profiling via proximity ligation, sequencing); 10 mM Tris-HCl pH 7.5, 50 mM NaCl, 1 mM DTT, 4% glycerol, room temperature, 30 min; GST-TFs on glutathione beads, 16-mer random dsDNA library, 0.1% formaldehyde crosslink after washing; high values mean tight binding
FEV = molecular target: T1, FEV (Homo sapiens, UniProt Q99581 1-238); conditions: protein: recombinant; tags: N-terminal GST; dsDNA, one strand shown
T1 sequence: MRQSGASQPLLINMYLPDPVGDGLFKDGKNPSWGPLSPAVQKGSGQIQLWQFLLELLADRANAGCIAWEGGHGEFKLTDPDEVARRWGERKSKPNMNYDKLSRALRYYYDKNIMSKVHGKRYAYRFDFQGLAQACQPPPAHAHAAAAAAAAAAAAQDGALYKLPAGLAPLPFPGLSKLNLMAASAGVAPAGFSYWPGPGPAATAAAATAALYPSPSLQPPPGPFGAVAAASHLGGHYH
Summary of the method: (§1)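 Binding signal is each hexamer's read frequency for a factor divided by its frequency in the tag-only sample. The factors were GST-fused human transcription factors from yeast, captured on glutathione beads, DNA-barcoded and pooled with that sample. Pools were incubated with 200 nmole of a random double-stranded 16-mer DNA library in Tris/NaCl/DTT/glycerol buffer at room temperature for 30 min, then washed, crosslinked with 0.1% formaldehyde, proximity-ligated with BsaI/T4 ligase (1 h, 37 °C), PCR-amplified and sequenced on an Illumina NextSeq500.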

ETV5 = ETV5 (Homo sapiens, UniProt P41161 1-510); conditions: protein: recombinant; tags: N-terminal GST; dsDNA, one strand shown
Sequence of ETV5 (P41161 whole entry): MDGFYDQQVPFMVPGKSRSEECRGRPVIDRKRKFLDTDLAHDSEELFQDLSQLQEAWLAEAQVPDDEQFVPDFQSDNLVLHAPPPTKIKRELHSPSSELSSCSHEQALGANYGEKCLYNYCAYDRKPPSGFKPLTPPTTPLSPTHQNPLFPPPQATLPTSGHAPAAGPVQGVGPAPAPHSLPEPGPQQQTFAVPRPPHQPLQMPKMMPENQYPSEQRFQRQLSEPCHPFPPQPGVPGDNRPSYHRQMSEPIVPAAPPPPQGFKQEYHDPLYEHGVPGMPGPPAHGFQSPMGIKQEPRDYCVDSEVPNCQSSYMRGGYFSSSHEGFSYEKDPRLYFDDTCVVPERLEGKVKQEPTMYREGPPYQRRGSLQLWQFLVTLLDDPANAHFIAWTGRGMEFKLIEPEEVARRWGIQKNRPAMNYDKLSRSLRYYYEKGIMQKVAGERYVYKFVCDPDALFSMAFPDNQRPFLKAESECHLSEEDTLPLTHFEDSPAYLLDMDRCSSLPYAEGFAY
Summary of the method: as §1

HSF1 = HSF1 (Homo sapiens, UniProt Q00613 1-529); conditions: protein: recombinant; tags: N-terminal GST; chain copies: 3; dsDNA, one strand shown
Sequence of HSF1 (Q00613 whole entry): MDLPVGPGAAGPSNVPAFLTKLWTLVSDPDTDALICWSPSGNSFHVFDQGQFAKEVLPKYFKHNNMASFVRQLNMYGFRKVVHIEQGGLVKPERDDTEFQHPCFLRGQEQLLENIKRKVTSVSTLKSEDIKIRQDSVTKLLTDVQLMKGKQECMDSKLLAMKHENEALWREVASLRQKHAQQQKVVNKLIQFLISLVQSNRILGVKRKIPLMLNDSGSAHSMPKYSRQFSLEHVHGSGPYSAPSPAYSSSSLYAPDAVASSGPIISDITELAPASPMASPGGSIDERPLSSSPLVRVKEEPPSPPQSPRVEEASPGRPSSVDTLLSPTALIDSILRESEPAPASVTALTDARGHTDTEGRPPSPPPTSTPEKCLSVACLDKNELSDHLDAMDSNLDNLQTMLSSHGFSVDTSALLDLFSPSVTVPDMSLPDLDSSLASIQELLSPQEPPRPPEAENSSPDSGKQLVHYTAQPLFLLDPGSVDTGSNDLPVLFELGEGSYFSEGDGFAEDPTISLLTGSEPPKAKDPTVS
Summary of the method: as §1

SPIC = molecular target: T2, SPIC (Homo sapiens, UniProt Q8N5J4 1-248); conditions: protein: recombinant; tags: N-terminal GST; dsDNA, one strand shown
T2 sequence: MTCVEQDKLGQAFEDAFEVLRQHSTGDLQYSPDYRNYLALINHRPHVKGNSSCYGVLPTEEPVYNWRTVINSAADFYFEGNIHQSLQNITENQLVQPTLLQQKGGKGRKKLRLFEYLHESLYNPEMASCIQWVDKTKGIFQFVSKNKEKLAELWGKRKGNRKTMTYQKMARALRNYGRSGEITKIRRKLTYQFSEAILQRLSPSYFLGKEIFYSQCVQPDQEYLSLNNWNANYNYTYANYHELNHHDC
Summary of the method: as §1

ELF4 = ELF4 (Homo sapiens, UniProt Q99607 1-663); conditions: protein: recombinant; tags: N-terminal GST; dsDNA, one strand shown
Sequence of ELF4 (Q99607 whole entry): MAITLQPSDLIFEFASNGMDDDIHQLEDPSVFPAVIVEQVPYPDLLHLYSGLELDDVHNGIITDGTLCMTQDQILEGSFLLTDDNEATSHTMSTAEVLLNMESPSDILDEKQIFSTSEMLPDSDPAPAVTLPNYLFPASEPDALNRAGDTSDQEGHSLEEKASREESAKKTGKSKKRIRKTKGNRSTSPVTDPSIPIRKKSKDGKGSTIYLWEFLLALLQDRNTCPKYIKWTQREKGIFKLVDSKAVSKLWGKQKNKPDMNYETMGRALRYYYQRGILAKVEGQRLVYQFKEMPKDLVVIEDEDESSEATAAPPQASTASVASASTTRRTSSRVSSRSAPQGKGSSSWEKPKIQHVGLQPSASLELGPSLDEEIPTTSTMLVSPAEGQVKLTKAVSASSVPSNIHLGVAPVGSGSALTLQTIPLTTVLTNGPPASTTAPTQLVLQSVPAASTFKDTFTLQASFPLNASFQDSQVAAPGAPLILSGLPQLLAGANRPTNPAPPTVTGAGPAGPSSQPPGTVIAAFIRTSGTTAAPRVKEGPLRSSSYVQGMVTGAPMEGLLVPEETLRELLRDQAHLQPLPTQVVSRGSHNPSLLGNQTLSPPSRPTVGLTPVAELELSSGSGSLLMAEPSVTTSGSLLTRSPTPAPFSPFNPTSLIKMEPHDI
Summary of the method: as §1

ELK4 = molecular target: T3, ELK4 (Homo sapiens, UniProt P28324-2 1-405); conditions: protein: recombinant; tags: N-terminal GST; dsDNA, one strand shown
T3 sequence: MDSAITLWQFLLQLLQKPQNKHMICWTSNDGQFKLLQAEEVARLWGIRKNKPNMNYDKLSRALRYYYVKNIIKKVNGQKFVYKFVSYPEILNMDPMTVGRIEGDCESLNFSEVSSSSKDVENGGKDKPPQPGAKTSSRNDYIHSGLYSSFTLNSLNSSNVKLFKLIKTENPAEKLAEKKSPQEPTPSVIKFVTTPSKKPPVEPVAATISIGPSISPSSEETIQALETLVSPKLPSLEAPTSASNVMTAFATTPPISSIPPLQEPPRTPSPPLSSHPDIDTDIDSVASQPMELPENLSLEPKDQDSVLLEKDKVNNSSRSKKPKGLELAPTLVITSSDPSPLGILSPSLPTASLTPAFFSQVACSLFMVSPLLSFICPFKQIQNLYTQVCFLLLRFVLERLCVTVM
Summary of the method: as §1

ETV2 = molecular target: T4, ETV2 (Homo sapiens, UniProt O00321 1-342); conditions: protein: recombinant; tags: N-terminal GST; dsDNA, one strand shown
T4 sequence: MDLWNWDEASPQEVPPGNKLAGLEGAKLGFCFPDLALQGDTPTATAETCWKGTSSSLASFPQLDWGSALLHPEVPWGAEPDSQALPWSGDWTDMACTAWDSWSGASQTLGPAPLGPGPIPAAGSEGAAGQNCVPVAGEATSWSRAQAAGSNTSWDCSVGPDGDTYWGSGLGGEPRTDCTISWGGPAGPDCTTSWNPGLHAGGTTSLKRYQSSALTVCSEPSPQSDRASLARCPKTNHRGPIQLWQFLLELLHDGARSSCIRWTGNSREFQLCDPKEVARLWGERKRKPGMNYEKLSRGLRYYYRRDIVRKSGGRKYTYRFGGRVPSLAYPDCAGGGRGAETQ
Summary of the method: as §1

ELF3 = molecular target: T5, ELF3 (Homo sapiens, UniProt P78545 1-371); conditions: protein: recombinant; tags: N-terminal GST; dsDNA, one strand shown
T5 sequence: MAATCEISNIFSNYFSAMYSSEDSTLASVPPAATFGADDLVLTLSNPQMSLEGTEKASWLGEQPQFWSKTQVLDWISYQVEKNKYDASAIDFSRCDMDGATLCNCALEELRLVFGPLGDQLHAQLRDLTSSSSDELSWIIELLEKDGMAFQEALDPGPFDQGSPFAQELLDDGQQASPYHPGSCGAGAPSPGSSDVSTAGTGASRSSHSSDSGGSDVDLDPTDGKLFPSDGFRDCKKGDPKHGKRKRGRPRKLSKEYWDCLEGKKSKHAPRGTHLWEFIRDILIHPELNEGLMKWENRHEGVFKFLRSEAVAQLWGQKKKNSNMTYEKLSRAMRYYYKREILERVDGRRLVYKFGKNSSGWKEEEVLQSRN
Summary of the method: as §1

CRX = CRX (Homo sapiens, UniProt O43186 1-299); conditions: protein: recombinant; tags: N-terminal GST; dsDNA, one strand shown
Sequence of CRX (O43186 whole entry): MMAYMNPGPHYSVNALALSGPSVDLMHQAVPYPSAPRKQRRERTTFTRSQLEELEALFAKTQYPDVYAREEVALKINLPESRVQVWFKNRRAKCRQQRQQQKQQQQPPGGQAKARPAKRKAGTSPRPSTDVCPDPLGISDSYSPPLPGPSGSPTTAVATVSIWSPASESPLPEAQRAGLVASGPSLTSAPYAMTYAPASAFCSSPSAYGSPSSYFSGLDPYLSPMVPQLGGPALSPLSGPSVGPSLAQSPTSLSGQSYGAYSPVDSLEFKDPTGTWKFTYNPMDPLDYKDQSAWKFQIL
Summary of the method: as §1

ETV1 = ETV1 (Homo sapiens, UniProt P50549 1-477); conditions: protein: recombinant; tags: N-terminal GST; dsDNA, one strand shown
Sequence of ETV1 (P50549 whole entry): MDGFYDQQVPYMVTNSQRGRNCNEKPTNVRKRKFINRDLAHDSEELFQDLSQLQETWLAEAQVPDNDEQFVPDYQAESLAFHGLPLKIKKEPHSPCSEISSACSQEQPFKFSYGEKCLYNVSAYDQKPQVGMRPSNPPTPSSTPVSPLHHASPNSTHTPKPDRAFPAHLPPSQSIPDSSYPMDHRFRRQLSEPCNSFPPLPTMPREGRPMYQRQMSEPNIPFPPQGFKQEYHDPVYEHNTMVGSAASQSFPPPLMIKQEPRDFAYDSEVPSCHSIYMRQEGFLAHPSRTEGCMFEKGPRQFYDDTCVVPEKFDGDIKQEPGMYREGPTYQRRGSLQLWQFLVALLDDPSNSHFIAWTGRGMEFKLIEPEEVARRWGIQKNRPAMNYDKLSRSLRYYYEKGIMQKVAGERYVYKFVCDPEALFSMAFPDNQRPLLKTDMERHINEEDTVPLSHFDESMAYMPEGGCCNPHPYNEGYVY
Summary of the method: as §1

ERF = molecular target: T6, ERF (Homo sapiens, UniProt P50548 1-548); conditions: protein: recombinant; tags: N-terminal GST; dsDNA, one strand shown
T6 sequence: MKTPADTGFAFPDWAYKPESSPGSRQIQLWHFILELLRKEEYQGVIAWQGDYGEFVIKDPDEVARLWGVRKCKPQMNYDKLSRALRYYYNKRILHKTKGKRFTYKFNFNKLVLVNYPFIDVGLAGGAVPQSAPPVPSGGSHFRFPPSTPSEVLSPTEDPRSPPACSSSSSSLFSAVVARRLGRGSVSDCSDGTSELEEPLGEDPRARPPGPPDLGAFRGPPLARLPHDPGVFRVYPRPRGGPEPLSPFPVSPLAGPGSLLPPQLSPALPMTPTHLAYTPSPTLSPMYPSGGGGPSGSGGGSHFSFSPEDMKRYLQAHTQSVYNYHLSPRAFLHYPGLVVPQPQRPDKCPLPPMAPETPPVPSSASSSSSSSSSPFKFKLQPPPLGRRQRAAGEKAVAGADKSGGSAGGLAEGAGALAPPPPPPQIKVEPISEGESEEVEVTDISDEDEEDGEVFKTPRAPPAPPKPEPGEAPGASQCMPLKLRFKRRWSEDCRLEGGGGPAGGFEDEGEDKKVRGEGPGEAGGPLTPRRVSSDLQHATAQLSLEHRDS
Summary of the method: as §1

ETV3L = molecular target: T7, ETV3L (Homo sapiens, UniProt Q6ZN32 1-361); conditions: protein: recombinant; tags: N-terminal GST; dsDNA, one strand shown
T7 sequence: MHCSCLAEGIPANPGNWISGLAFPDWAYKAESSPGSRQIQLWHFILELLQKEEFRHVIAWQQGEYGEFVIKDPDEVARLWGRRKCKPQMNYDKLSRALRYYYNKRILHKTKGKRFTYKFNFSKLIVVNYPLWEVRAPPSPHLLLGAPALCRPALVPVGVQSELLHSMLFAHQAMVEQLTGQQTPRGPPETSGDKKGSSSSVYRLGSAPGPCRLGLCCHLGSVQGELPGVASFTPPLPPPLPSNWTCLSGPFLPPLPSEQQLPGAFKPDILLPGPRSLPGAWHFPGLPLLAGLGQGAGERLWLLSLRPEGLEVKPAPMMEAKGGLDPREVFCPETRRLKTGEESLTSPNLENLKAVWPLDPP
Summary of the method: as §1

ETS2 = molecular target: T8, ETS2 (Homo sapiens, UniProt P15036 1-469); conditions: protein: recombinant; tags: N-terminal GST; dsDNA, one strand shown
T8 sequence: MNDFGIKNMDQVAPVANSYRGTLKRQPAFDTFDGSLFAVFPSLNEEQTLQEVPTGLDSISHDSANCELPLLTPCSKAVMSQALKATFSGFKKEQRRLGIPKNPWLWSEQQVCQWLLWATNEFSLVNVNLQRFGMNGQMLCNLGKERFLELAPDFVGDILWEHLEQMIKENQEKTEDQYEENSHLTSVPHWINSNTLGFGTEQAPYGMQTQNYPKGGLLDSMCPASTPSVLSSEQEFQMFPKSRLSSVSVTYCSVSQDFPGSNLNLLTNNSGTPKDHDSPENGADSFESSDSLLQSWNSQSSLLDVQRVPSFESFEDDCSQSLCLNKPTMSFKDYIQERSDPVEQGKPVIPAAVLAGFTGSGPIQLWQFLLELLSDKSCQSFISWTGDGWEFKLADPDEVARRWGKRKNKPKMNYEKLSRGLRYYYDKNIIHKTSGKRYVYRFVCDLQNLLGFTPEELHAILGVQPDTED
Summary of the method: as §1

SPDEF = molecular target: T9, SPDEF (Homo sapiens, UniProt O95238 1-335); conditions: protein: recombinant; tags: N-terminal GST; dsDNA, one strand shown
T9 sequence: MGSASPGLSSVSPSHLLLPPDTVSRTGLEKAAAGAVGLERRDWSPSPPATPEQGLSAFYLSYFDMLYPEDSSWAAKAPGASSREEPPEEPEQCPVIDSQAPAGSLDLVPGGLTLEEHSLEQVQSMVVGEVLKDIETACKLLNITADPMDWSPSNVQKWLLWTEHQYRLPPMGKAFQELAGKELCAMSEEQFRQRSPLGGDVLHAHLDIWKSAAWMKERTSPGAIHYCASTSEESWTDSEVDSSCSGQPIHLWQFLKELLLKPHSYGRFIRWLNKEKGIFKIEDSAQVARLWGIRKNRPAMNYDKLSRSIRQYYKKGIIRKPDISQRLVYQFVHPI
Summary of the method: as §1

ETV7 = molecular target: T10, ETV7 (Homo sapiens, UniProt Q9Y603 1-341); conditions: protein: recombinant; tags: N-terminal GST; dsDNA, one strand shown
T10 sequence: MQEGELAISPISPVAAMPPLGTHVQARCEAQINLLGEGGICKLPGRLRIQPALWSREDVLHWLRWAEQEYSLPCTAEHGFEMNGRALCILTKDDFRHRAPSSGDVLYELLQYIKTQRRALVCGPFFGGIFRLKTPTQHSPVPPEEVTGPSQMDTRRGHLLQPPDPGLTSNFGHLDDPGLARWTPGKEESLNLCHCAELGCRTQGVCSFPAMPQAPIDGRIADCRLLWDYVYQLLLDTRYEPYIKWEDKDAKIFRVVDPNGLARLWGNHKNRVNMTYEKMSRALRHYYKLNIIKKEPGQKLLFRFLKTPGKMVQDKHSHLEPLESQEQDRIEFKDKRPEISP
Summary of the method: as §1

ELF5 = molecular target: T11, ELF5 (Homo sapiens, UniProt Q9UKW6-2 1-255); conditions: protein: recombinant; tags: N-terminal GST; dsDNA, one strand shown
T11 sequence: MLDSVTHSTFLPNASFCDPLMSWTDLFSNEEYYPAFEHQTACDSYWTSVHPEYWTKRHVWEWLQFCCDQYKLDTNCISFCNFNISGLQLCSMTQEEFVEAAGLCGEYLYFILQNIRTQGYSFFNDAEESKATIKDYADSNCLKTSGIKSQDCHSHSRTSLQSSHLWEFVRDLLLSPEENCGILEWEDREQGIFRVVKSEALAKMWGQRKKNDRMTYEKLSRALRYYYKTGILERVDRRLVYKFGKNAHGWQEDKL
Summary of the method: as §1

ETV3 = molecular target: T12, ETV3 (Homo sapiens, UniProt P41162-2 1-143); conditions: protein: recombinant; tags: N-terminal GST; dsDNA, one strand shown
T12 sequence: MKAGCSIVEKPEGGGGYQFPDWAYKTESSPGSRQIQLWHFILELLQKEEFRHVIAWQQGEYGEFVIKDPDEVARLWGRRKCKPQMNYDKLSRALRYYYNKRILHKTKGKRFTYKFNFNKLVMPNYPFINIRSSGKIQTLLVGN
Summary of the method: as §1

ETV6 = ETV6 (Homo sapiens, UniProt P41212 1-452); conditions: protein: recombinant; tags: N-terminal GST; dsDNA, one strand shown
Sequence of ETV6 (P41212 whole entry): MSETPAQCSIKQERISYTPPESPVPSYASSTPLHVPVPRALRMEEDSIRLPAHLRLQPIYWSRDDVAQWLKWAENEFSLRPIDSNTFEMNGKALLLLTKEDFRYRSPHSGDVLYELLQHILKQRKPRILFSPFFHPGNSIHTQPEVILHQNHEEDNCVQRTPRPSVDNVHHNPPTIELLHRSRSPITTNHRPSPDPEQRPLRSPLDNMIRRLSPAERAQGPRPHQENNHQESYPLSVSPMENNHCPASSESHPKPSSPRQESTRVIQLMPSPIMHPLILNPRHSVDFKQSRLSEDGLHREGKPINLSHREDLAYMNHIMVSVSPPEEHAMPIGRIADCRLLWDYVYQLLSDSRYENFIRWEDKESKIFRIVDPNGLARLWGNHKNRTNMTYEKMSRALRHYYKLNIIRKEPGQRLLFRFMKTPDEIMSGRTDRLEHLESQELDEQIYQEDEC
Summary of the method: as §1

Sequence: AACTAC
- binding signal (FEV): 1.35 fold enrichment (6-mer frequency, TF over GST control)
- binding signal (ETV5): 1.38 fold enrichment (6-mer frequency, TF over GST control)
- binding signal (HSF1): 1.22 fold enrichment (6-mer frequency, TF over GST control)
- binding signal (SPIC): 1.35 fold enrichment (6-mer frequency, TF over GST control)
- binding signal (ELF4): 1.39 fold enrichment (6-mer frequency, TF over GST control)
- binding signal (ELK4): 1.32 fold enrichment (6-mer frequency, TF over GST control)
- binding signal (ETV2): 1.42 fold enrichment (6-mer frequency, TF over GST control)
- binding signal (ELF3): 1.31 fold enrichment (6-mer frequency, TF over GST control)
- binding signal (CRX): 1.2 fold enrichment (6-mer frequency, TF over GST control)
- binding signal (ETV1): 1.34 fold enrichment (6-mer frequency, TF over GST control)
- binding signal (ERF): 1.54 fold enrichment (6-mer frequency, TF over GST control)
- binding signal (ETV3L): 1.44 fold enrichment (6-mer frequency, TF over GST control)
- binding signal (ETS2): 1.42 fold enrichment (6-mer frequency, TF over GST control)
- binding signal (SPDEF): 1.48 fold enrichment (6-mer frequency, TF over GST control)
- binding signal (ETV7): 1.39 fold enrichment (6-mer frequency, TF over GST control)
- binding signal (ELF5): 1.5 fold enrichment (6-mer frequency, TF over GST control)
- binding signal (ETV3): 1.45 fold enrichment (6-mer frequency, TF over GST control)
- binding signal (ETV6): 1.51 fold enrichment (6-mer frequency, TF over GST control)
